ST2 IL33 inh: inhibitors of human ST2 (IL1RL1) binding to IL-33, primary screen, biochemical, AlphaLISA | AlphaLISA ST2-Fc/biotin-IL-33 interaction, 1 h | Interleukin-1 receptor-like 1 (Homo sapiens), Q01638 | AID 1259354, 2018 | inhibition, % for hits at 17 µM | 2.3% of 78,000 active; in the data active = inhibition above about 30%
Target sequence (Q01638 whole entry, looked up): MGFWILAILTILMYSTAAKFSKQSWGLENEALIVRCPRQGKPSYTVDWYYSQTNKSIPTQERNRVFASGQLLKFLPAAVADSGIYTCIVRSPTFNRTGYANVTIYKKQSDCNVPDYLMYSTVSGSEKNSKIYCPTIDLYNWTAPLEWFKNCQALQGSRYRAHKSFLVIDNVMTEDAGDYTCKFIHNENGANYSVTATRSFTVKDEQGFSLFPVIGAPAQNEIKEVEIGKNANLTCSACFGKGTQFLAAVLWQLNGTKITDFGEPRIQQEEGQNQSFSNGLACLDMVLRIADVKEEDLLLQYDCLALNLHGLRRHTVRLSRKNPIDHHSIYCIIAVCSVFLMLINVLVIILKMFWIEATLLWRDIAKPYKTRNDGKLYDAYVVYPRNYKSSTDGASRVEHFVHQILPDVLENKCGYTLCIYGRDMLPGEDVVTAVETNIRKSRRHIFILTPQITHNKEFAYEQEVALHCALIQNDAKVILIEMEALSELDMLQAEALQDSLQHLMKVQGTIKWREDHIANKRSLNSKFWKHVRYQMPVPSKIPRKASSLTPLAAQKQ
Large screens that a line does not name were inactive; ! = not active in a repeat. Shown is part of a subset that was picked to be rich in hits.

CN(Cc1ccc2ccccc2n1)C(=O)c1ccc(N2CCC(O)CC2)nc1	none
COc1ccccc1NC1=CC(=NS(=O)(=O)c2ccc(C)cc2)c2ccccc2C1=O	ST2 IL33 inh 94%
CC1(C(=O)NC2CCCC2)COc2c(oc3ccccc23)C(=O)N1Cc1cccc(Br)c1 (configuration not stated)	none
O=C(Nc1cnc2n1CCCC2)c1ccc2sc3c(c2c1)CCNC3=O	none
Fc1ccccc1OCCCOc1ccccc1F	none
Cc1ccc(C(=O)NCCC(=O)N2CCc3nc(C)n(C)c(=O)c3CC2)cc1	none
O=C(c1cc(=O)[nH]c2ccc(F)cc12)N1CC[C@@H](N2CCOCC2)[C@H](O)C1	none
COc1ccc(C2C(C(=O)NCCN(C)C)c3cc(OC)c(OC)cc3C(=O)N2C)cc1 (configuration not stated)	ST2 IL33 inh 33%
c1ccc(CCCCNc2nc(-c3ccncc3)nc3c2CNC3)cc1	none
COc1ccccc1C1C(C#N)=C(N)SC(N)=C1C#N	none
O=[N+]([O-])c1cc2c(cc1C=Nc1ccc3oc(-c4cccc(F)c4)nc3c1)OCO2	none
COc1ccc(-n2nc(C(=O)N3CCCCC3C)c3c4ccccc4n(C)c3c2=O)cc1Cl (configuration not stated)	ST2 IL33 inh 97%
CCOc1ccc(C(=O)Nc2cccc(C)c2C)cc1[N+](=O)[O-]	none
O=[N+]([O-])c1ccc(S(=O)(=O)n2nnc3ccccc32)cc1	none
COc1ccccc1-c1nc2sc3c(c2c(=O)[nH]1)CCCC3	none
COc1ccc(OC)c(C=Nc2ccc(S(N)(=O)=O)cc2)c1	none
O=C(Nc1ccc(N2CCOCC2)cc1)c1ccc(Br)cc1	none
Cc1ccc(OC(C)C(=O)Nc2sc3c(c2C(N)=O)CCCC3)cc1C (configuration not stated)	none
Cc1ccc(OCCCCn2cnc3ccccc3c2=O)c([N+](=O)[O-])c1	none
CN(c1ccccc1)c1ncnc(N)c1[N+](=O)[O-]	none
CCC(=O)Nc1ccc(-c2nc3ncccc3o2)cc1	none
O=C(Nc1cccc([N+](=O)[O-])c1)c1ccc(S(=O)(=O)N2CCCCC2)cc1	none
Clc1ccc(C2CC(c3ccccc3)n3nnnc3N2)cc1 (configuration not stated)	none
Cc1ccc(C(CC(=O)Nc2ccccc2C)c2ccccc2)c(O)c1 (configuration not stated)	none
COc1ccc(CNC(=O)CN2CCCN(Cc3ccc(C)cc3)S2(=O)=O)cc1	none
COc1ccc(C(=O)Nc2ccc3nn(-c4ccc(F)cc4)nc3c2)cc1OC	none
COc1ccccc1-n1c(SCC(=O)Nc2cc(C)cc(C)c2)nc2c(c1=O)SCC2	none
O=C(O)c1cc2c3c(c1)C1C=CCC1C(c1ccccc1F)N3CC1CC=CC21 (configuration not stated)	none
CN(c1ccccc1)c1ccc(/C=C/[N+](=O)[O-])cc1	ST2 IL33 inh 50%
Cc1ccc(S(=O)(=O)N2CCCCC2)cc1[N+](=O)[O-]	none
COc1cc(OC)cc(C(=O)Nc2c3c(nn2-c2cccc(C)c2C)CS(=O)C3)c1 (configuration not stated)	none
CCOc1cc(C2C3=C(Nc4c2c(=O)n(C)c(=O)n4C)c2ccccc2C3=O)ccc1O (configuration not stated)	none
COc1cc([N+](=O)[O-])ccc1N1C(=O)c2c(C)nc3ccccc3c2C1=O	none
CC1=C(C(=O)OCC2CCCCC2)C(c2ccc(Cl)c(Cl)c2)NC(=O)N1 (configuration not stated)	none
Cc1ccc(N2CN=c3s/c(=C\c4ccco4)c(=O)n3C2)cc1	ST2 IL33 inh 34%
COc1ccc(C2SCCN2S(=O)(=O)c2cccc(C)c2)cc1[N+](=O)[O-] (configuration not stated)	ST2 IL33 inh 31%
Cc1nc(C(C)N(C)C(=O)NC2CCCC2)c(C)s1 (configuration not stated)	none
CCOC(=O)c1oc2ccccc2c1NC(=O)C(C)(C)Oc1ccc(Cl)cc1	none
NC(=O)c1oc2ccccc2c1NC(=O)c1ccco1	none
Cc1ccc(C)c(NS(=O)(=O)c2ccc(NC(=O)c3ccccc3C)cc2)c1	none
COC(=O)c1c(NC(=O)COc2cccc(Br)c2)sc(C)c1C	none
Nc1nc(-c2ccc([N+](=O)[O-])cc2)cs1	none
CCn1nc(C)c(NC(=O)CN2CCCC2c2cc(C(C)C)on2)c1C (configuration not stated)	none
CCOc1ccc(NC(=O)Cc2ccc([N+](=O)[O-])cc2)cc1	none
CC1CCN(c2ncnc3ccccc23)CC1	none
Cc1ccc(N2C(=O)c3cccnc3C2=O)c(C)c1	none
CC1=C[C@@H](CN2CCN(CCO)CC2)[C@H](C(C)C)C[C@H]1Cc1nnc(-c2cccnc2)o1	none
O=C1CC(Nc2ccc(Br)cc2)C(=O)N1c1cccc(Cl)c1 (configuration not stated)	ST2 IL33 inh 32%
c1ccc2c(c1)Nc1ccc3ccccc3c1S2	ST2 IL33 inh 39%
Cc1cccn2c(=O)c(C=Nc3ccccc3)c(NCc3ccco3)nc12	none
CCN(c1ccccc1)S(=O)(=O)c1cc([N+](=O)[O-])ccc1N	ST2 IL33 inh 32%
O=C(CCc1ccncc1)NC1CC(=O)N(Cc2cccc3ccccc23)C1 (configuration not stated)	none
COc1ccc2c(c1OC)C(=O)N(c1nc(-c3ccc(C)cc3)cs1)C2=O	none
COc1cc(OC)c(OC)cc1/C=C1\N=C(c2ccc(OC)c([N+](=O)[O-])c2)OC1=O	none
COc1ccc(CCC(=O)Nc2ccc(N(C)C)cc2)cc1	ST2 IL33 inh 46%
COc1ccc(-c2noc(CCC(=O)NCc3ccc4c(c3)OCO4)n2)cc1	none
COc1cc(NC(=O)c2cc3cc4ccc(Cl)cc4nc3o2)cc(OC)c1OC	none
O=C(COc1ccccc1[N+](=O)[O-])N1c2ccccc2CCc2ccccc21	none
COc1ccc(OC)c(CNc2ccc3c(c2)ncn3C)c1	ST2 IL33 inh 36%!
COc1ccc(C(=O)c2oc3ccccc3c2NC(=O)c2ccco2)cc1	ST2 IL33 inh 31%
COc1cccc(OC)c1C(=O)N1CCN=C1SCc1ccccc1F	none
Cc1csc2ncc(C(=O)Nc3ccccc3)c(=O)n12	none
CCOc1ccc(NCC(=O)c2ccc(Br)cc2)cc1	none
Cc1nc(C(C)C)sc1C(=O)N1CCNCC1C(=O)N1CCCC1 (configuration not stated)	none
Cc1cc(NC(=O)c2cccc(=O)[nH]2)n(Cc2ccccc2Cl)n1	none
CCN(CC)S(=O)(=O)c1ccc(-c2nnc3sc4ccc(C)c(C)c4n23)cc1	none
O=C1CSC(c2ccc(Br)cc2)N1c1ccc(F)c(Cl)c1 (configuration not stated)	none
COC(=O)c1c[nH]n2c(NC3CCCCC3)c(-c3cccs3)nc12	ST2 IL33 inh 32%
CCN1C(=O)/C(=C2/Sc3ccc(OC)cc3N2C)SC1=Nc1ccc(C(C)=O)cc1	none
CCOCCCn1c(=N)c(C(=O)NCCCOC)cc2c(=O)n3ccccc3nc21	none
Cc1ccc(NC2=CC(=NS(=O)(=O)c3cccs3)c3ccccc3C2=O)c(C)c1	ST2 IL33 inh 89%
CCCN1CCC(N2CCOC(Cc3cccc(OC)c3)C2)CC1 (configuration not stated)	none
Cc1c(CC(Cl)(Cl)Cl)c2c(n1O)CC(C)(C)CC2=O	none
COc1ccccc1C(=O)Nc1cc(Cl)c(Cl)cc1Cl	none
O=c1[nH]c2c(s1)C1c3cc([N+](=O)[O-])ccc3OCC1CS2 (configuration not stated)	none
CCOc1ccc2c(=O)c(-c3ccccc3Cl)coc2c1	none

Assay outcomes as filed in PubChem.
